# Laboratory results: PubChem BioAssay (NCI)
# About 79,000 compounds went through this panel and 15% of them were active in at least one assay; those are over-represented in the sample as a whole. Values without a mark were called inactive. Active and inactive are the calls of the source. Rule as the data show it: active = growth inhibition above about 70%; inactive = the rest.
# Tests used:
# [1] = NCI Yeast Anticancer Drug Screen. Data for the rad52 strain (AID 147);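 also: 0% = growth of vehicle-treated control cultures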; conditions: S. cerevisiae rad52 mutant growth inhibition, stronger effect = higher value
# Outline: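 Screen used a yeast mutant impaired in DNA repair. After compound exposure, growth was measured. Values reflect inhibition compared with vehicle-treated cells.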
# [2] = NCI Yeast Anticancer Drug Screen. Data for the rad50EPP+ strain (AID 151);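 also: 0% = growth of vehicle-treated control cultures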; conditions: S. cerevisiae rad50 mutant strain, stronger effect = higher value
# Outline: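 Exposing the rad50EPP+ strain to each compound, growth was compared with vehicle-only cultures to give inhibition.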
# [3] = NCI Yeast Anticancer Drug Screen. Data for the mgt1 strain (AID 153); conditions: S. cerevisiae mgt1 mutant growth inhibition, stronger effect = higher value
# Outline: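 Genetically defined yeast (mgt1) treated with compound; inhibition of growth expressed against vehicle-treated controls.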
# [4] = NCI Yeast Anticancer Drug Screen. Data for the rad50 strain (AID 155);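 also: 0% = growth of vehicle-only cultures of the same strain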; conditions: S. cerevisiae rad50 strain growth inhibition, stronger effect = higher value
# Outline: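 Genetically altered yeast (DNA repair pathway); compound treatment; growth inhibition vs vehicle ctrl.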
# [5] = NCI Yeast Anticancer Drug Screen. Data for the mec2-1 strain (AID 157); conditions: S. cerevisiae mec2-1 strain, stronger effect = higher value
# Outline: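 Readout is yeast growth inhibition, normalised to vehicle-treated controls, in the mec2-1 strain exposed to compound.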
# [6] = NCI Yeast Anticancer Drug Screen. Data for the rad14 strain (AID 159);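 also: 0% = growth of vehicle-treated control cultures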; conditions: S. cerevisiae rad14 strain growth inhibition, stronger effect = higher value
# Outline: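 Test compounds were applied to a repair-deficient yeast strain. Its growth was then compared with that of cultures given vehicle alone, and inhibition was expressed relative to those controls.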
# [7] = NCI Yeast Anticancer Drug Screen. Data for the sgs1 mgt1 strain (AID 161);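 also: 0% = growth of cultures given vehicle only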; conditions: S. cerevisiae sgs1 mgt1 strain, stronger effect = higher value
# Outline: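 Yeast cells carrying a defined DNA-repair defect were exposed to test compounds. Growth inhibition was measured relative to vehicle-treated controls.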
# [8] = NCI Yeast Anticancer Drug Screen. Data for the CLN2oe strain (AID 163);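 also: 0% = growth of vehicle-only control cultures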; conditions: S. cerevisiae CLN2oe strain, stronger effect = higher value
# Outline: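 Values reflect how much compound exposure reduced yeast growth, referenced to vehicle-exposed cells. Assay organism is a strain with a defined genetic change affecting cell-cycle control.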
# [9] = NCI Yeast Anticancer Drug Screen. Data for the cln2 rad14 strain (AID 165);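 also: 0% = growth equal to vehicle treated cultures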; conditions: S. cerevisiae cln2 rad14 strain, stronger effect = higher value
# Outline: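 Relative to vehicle controls, growth inhibition of compound-treated cln2 rad14 yeast was recorded.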
# [10] = NCI Yeast Anticancer Drug Screen. Data for the bub3 strain (AID 167); conditions: S. cerevisiae bub3 mutant strain, stronger effect = higher value
# Outline: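 Yeast carrying a defined mutation is treated with each compound, and growth is compared with that of vehicle-exposed cells to give inhibition.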
# [11] = NCI Yeast Anticancer Drug Screen. Data for the wt2 strain (AID 169);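 also: 0% = growth of vehicle-treated yeast cultures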; conditions: S. cerevisiae wt2 strain growth inhibition, stronger effect = higher value
# Outline: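 Values express reduction in yeast growth under compound treatment, referenced to vehicle-treated cells.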
# [12] = NCI Yeast Anticancer Drug Screen. Data for the mlh1 strain (AID 171);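 also: 0% = growth of vehicle-treated control cultures of the same strain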; conditions: S. cerevisiae mlh1 strain growth inhibition, stronger effect = higher value
# Outline: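 Steps: expose the defined-mutant yeast strain to compound; expose a parallel culture to vehicle; measure growth; express compound effect as inhibition relative to the vehicle culture.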
# [13] = NCI Yeast Anticancer Drug Screen. Data for the mlh1 rad18 strain (AID 175); conditions: S. cerevisiae mlh1 rad18 strain growth inhibition, stronger effect = higher value
# Outline: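 Test agents were incubated with a yeast strain of defined genotype (DNA damage repair defect). Inhibition of growth was derived by comparison with vehicle-exposed cultures.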
# [14] = NCI Yeast Anticancer Drug Screen. Data for the rad18 strain (AID 177); conditions: S. cerevisiae rad18 mutant growth inhibition, stronger effect = higher value
# Outline: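 A genetically defined yeast mutant impaired in DNA damage repair was treated with test compounds, then its growth was measured against cultures receiving vehicle alone.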
# [15] = NCI Yeast Anticancer Drug Screen. Data for the wt1 strain (AID 149);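 also: 0% = growth of vehicle-treated wt1 cultures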; conditions: S. cerevisiae wt1 strain (SPY 50644) growth inhibition, stronger effect = higher value
# Outline: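 wt1 yeast, compound-treated; % growth inhibition vs vehicle control.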
# [16] = NCI Yeast Anticancer Drug Screen. Data for the sgs1 strain (AID 173);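 also: 0% = growth of vehicle-only control cultures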; conditions: S. cerevisiae sgs1 mutant, stronger effect = higher value
# Outline: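 Treat defined-mutant yeast with compound; measure growth; calculate inhibition relative to vehicle-treated cells.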
# [17] = at 5.0 µM (retest, dose inferred, filed as 0.5)
# [18] = at 50.0 µM (retest, dose inferred, filed as 5.0)
structure (smiles),measurement,setting,value
Cc1nc(-c2ccccc2)c(-c2ccccc2)s1,growth inhibition,[1]; at 1.2 µM,23%
same,growth inhibition,[1]; at 3.7 µM,0%
same,growth inhibition,[1]; at 11.0 µM,17%
same,growth inhibition,[1]; at 33.0 µM,68%
same,growth inhibition,[1]; at 100.0 µM,98% (active)
same,growth inhibition,[2]; at 1.2 µM,-24%
same,growth inhibition,[2]; at 3.7 µM,4%
same,growth inhibition,[2]; at 11.0 µM,29%
same,growth inhibition,[2]; at 33.0 µM,50%
same,growth inhibition,[2]; at 100.0 µM,65%
same,growth inhibition,[3]; at 1.2 µM,24%
same,growth inhibition,[3]; at 3.7 µM,8%
same,growth inhibition,[3]; at 11.0 µM,44%
same,growth inhibition,[3]; at 33.0 µM,95% (active)
same,growth inhibition,[3]; at 100.0 µM,99% (active)
same,growth inhibition,[4]; at 1.2 µM,-29%
same,growth inhibition,[4]; at 3.7 µM,-24%
same,growth inhibition,[4]; [17],98% (active)
same,growth inhibition,[4]; at 11.0 µM,-19%
same,growth inhibition,[4]; at 33.0 µM,77% (active)
same,growth inhibition,[4]; [18],100% (active)
same,growth inhibition,[4]; at 50.0 µM,84.4% (active)
same,growth inhibition,[4]; at 100.0 µM,97% (active)
same,growth inhibition,[5]; at 1.2 µM,3%
same,growth inhibition,[5]; at 3.7 µM,26%
same,growth inhibition,[5]; [17],96% (active)
same,growth inhibition,[5]; at 11.0 µM,24%
same,growth inhibition,[5]; at 33.0 µM,67%
same,growth inhibition,[5]; [18],100% (active)
same,growth inhibition,[5]; at 50.0 µM,84.5% (active)
same,growth inhibition,[5]; at 100.0 µM,97% (active)
same,growth inhibition,[6]; at 1.2 µM,9%
same,growth inhibition,[6]; at 3.7 µM,10%
same,growth inhibition,[6]; at 11.0 µM,7%
same,growth inhibition,[6]; at 33.0 µM,84% (active)
same,growth inhibition,[6]; at 100.0 µM,97% (active)
same,growth inhibition,[7]; [17],-6%
same,growth inhibition,[7]; [18],100% (active)
same,growth inhibition,[7]; at 50.0 µM,88.4% (active)
same,growth inhibition,[8]; at 1.2 µM,-2%
same,growth inhibition,[8]; at 3.7 µM,-17%
same,growth inhibition,[8]; at 11.0 µM,1%
same,growth inhibition,[8]; at 33.0 µM,39%
same,growth inhibition,[8]; at 100.0 µM,96% (active)
same,growth inhibition,[9]; [17],71% (active)
same,growth inhibition,[9]; [18],101% (active)
same,growth inhibition,[9]; at 50.0 µM,66.1%
same,growth inhibition,[10]; at 1.2 µM,6%
same,growth inhibition,[10]; at 3.7 µM,2%
same,growth inhibition,[10]; [17],8%
same,growth inhibition,[10]; at 11.0 µM,22%
same,growth inhibition,[10]; at 33.0 µM,78% (active)
same,growth inhibition,[10]; [18],101% (active)
same,growth inhibition,[10]; at 50.0 µM,84.5% (active)
same,growth inhibition,[10]; at 100.0 µM,98% (active)
same,growth inhibition,[11]; at 1.2 µM,-38%
same,growth inhibition,[11]; at 3.7 µM,-16%
same,growth inhibition,[11]; at 11.0 µM,-20%
same,growth inhibition,[11]; at 33.0 µM,81% (active)
same,growth inhibition,[11]; at 100.0 µM,97% (active)
same,growth inhibition,[12]; at 1.2 µM,29%
same,growth inhibition,[12]; at 3.7 µM,16%
same,growth inhibition,[12]; at 11.0 µM,41%
same,growth inhibition,[12]; at 33.0 µM,87% (active)
same,growth inhibition,[12]; at 100.0 µM,97% (active)
same,growth inhibition,[13]; [17],100% (active)
same,growth inhibition,[13]; [18],100% (active)
same,growth inhibition,[13]; at 50.0 µM,86.5% (active)
same,growth inhibition,[14]; at 1.2 µM,-10%
same,growth inhibition,[14]; at 3.7 µM,8%
same,growth inhibition,[14]; at 11.0 µM,6%
same,growth inhibition,[14]; at 33.0 µM,67%
same,growth inhibition,[14]; at 100.0 µM,94% (active)
CCNc1nnc(CSc2nc(-c3ccccc3)c(-c3ccccc3)[nH]2)s1,growth inhibition,[1]; at 1.2 µM,-6%
same,growth inhibition,[1]; at 3.7 µM,14%
same,growth inhibition,[1]; at 11.0 µM,-1%
same,growth inhibition,[1]; at 33.0 µM,86% (active)
same,growth inhibition,[1]; at 100.0 µM,80% (active)
same,growth inhibition,[15]; at 1.2 µM,-4%
same,growth inhibition,[15]; at 3.7 µM,-9%
same,growth inhibition,[15]; at 11.0 µM,-19%
same,growth inhibition,[15]; at 33.0 µM,81% (active)
same,growth inhibition,[15]; at 100.0 µM,77% (active)
same,growth inhibition,[3]; at 1.2 µM,-9%
same,growth inhibition,[3]; at 3.7 µM,-11%
same,growth inhibition,[3]; at 11.0 µM,-18%
same,growth inhibition,[3]; at 33.0 µM,87% (active)
same,growth inhibition,[3]; at 100.0 µM,73% (active)
same,growth inhibition,[4]; at 1.2 µM,-3%
same,growth inhibition,[4]; at 3.7 µM,-15%
same,growth inhibition,[4]; [17],7%
same,growth inhibition,[4]; at 11.0 µM,-13%
same,growth inhibition,[4]; at 33.0 µM,77% (active)
same,growth inhibition,[4]; [18],94% (active)
same,growth inhibition,[4]; at 50.0 µM,79.3% (active)
same,growth inhibition,[4]; at 100.0 µM,76% (active)
same,growth inhibition,[5]; at 1.2 µM,8%
same,growth inhibition,[5]; at 3.7 µM,0%
same,growth inhibition,[5]; [17],-8%
same,growth inhibition,[5]; at 11.0 µM,-8%
same,growth inhibition,[5]; at 33.0 µM,73% (active)
same,growth inhibition,[5]; [18],93% (active)
same,growth inhibition,[5]; at 50.0 µM,66%
same,growth inhibition,[5]; at 100.0 µM,77% (active)
same,growth inhibition,[6]; at 1.2 µM,-10%
same,growth inhibition,[6]; at 3.7 µM,-4%
same,growth inhibition,[6]; at 11.0 µM,-51%
same,growth inhibition,[6]; at 33.0 µM,58%
same,growth inhibition,[6]; at 100.0 µM,55%
same,growth inhibition,[7]; [17],7%
same,growth inhibition,[7]; [18],97% (active)
same,growth inhibition,[7]; at 50.0 µM,64.8%
same,growth inhibition,[8]; at 1.2 µM,5%
same,growth inhibition,[8]; at 3.7 µM,-7%
same,growth inhibition,[8]; at 11.0 µM,5%
same,growth inhibition,[8]; at 33.0 µM,85% (active)
same,growth inhibition,[8]; at 100.0 µM,76% (active)
same,growth inhibition,[9]; [17],4%
same,growth inhibition,[9]; [18],97% (active)
same,growth inhibition,[9]; at 50.0 µM,75% (active)
same,growth inhibition,[10]; at 1.2 µM,-10%
same,growth inhibition,[10]; at 3.7 µM,-29%
same,growth inhibition,[10]; [17],36%
same,growth inhibition,[10]; at 11.0 µM,-23%
same,growth inhibition,[10]; at 33.0 µM,87% (active)
same,growth inhibition,[10]; [18],97% (active)
same,growth inhibition,[10]; at 50.0 µM,85.2% (active)
same,growth inhibition,[10]; at 100.0 µM,82% (active)
same,growth inhibition,[11]; at 1.2 µM,-3%
same,growth inhibition,[11]; at 3.7 µM,-9%
same,growth inhibition,[11]; at 11.0 µM,-37%
same,growth inhibition,[11]; at 33.0 µM,92% (active)
same,growth inhibition,[11]; at 100.0 µM,83% (active)
same,growth inhibition,[12]; at 1.2 µM,3%
same,growth inhibition,[12]; at 3.7 µM,5%
same,growth inhibition,[12]; at 11.0 µM,0%
same,growth inhibition,[12]; at 33.0 µM,81% (active)
same,growth inhibition,[12]; at 100.0 µM,66%
same,growth inhibition,[16]; at 1.2 µM,23%
same,growth inhibition,[16]; at 3.7 µM,18%
same,growth inhibition,[16]; at 11.0 µM,18%
same,growth inhibition,[16]; at 33.0 µM,71% (active)
same,growth inhibition,[16]; at 100.0 µM,80% (active)
same,growth inhibition,[13]; [17],-1%
same,growth inhibition,[13]; [18],93% (active)
same,growth inhibition,[13]; at 50.0 µM,86.3% (active)
same,growth inhibition,[14]; at 1.2 µM,12%
same,growth inhibition,[14]; at 3.7 µM,16%
same,growth inhibition,[14]; at 11.0 µM,13%
same,growth inhibition,[14]; at 33.0 µM,89% (active)
same,growth inhibition,[14]; at 100.0 µM,79% (active)
